Pf growth 96h: P. falciparum growth inhibition at 96 hours. P. falciparum luciferase reporter growth, 96 h. Potency, µM (doses to about 28.7 µM), most hits filed as inhibitors. 320,000 compounds, 6.9% hits. AID 504834
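P. falciparum expressing integrated firefly luciferase, in erythrocytes at 2% hematocrit, 0.05% parasitemia, incubated with compounds 96 h at 37 C, 5% CO2. Growth inhibition read as loss of luminescence; two-generation exposure targets delayed-death apicoplast inhibitors.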
Pf growth 48h: inhibits P. falciparum growth in the first generation, 48 h; AID 504832; Potency, µM (highest dose often 28.7 µM), hits mostly inhibitors; P. falciparum luciferase growth in erythrocytes, 48 h; 310,000 compounds, 5.9% hits
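A one-generation exposure of luciferase-tagged malaria parasites in RPMI 1640/Albumax erythrocyte culture, 37 C and 5% CO2. Inhibition is inferred from decreased luminescence after adding detection reagent.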
HCMV antiviral: inhibitors of human cytomegalovirus; HFF cells, HCMV-luciferase reporter, 72 h; hits give low values; activity change, negative = inhibition, % at 57.5 µM; 410,000 compounds, 4.5% hits; AID 1259415; in the data active = activity change below about -60%; inconclusive = no clear call, values can overlap the other calls; inactive = above about -39%
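Cell-based, HFFs, 1000 cells/well, 16 h 37C; cpds in DMSO + HCMV-luc, MOI 1 PFU/cell; 72 h 37C; OneGlo luminescence after 5 min RT; norm. to buffer vs Salinomycin 10uM.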
Shiga inhibitor: blocks Shiga toxin action in Vero cells; 290,000 compounds, 9.2% hits; AID 2315; Vero cells, Shiga toxin protein synthesis inhibition reporter; inhibition, % at 38.7 µM; in the data active = inhibition mostly above about 28%, no sharp cut-off; inactive = mostly below about 43%
Cycloheximide cs: counter-screen for Shiga toxin inhibitors: cycloheximide protein synthesis inhibition; cell reporter, cycloheximide protein synthesis inhibition counterscreen; max response, %; 300,000 compounds, 12% hits; in the data active = max response mostly above about 13%, no sharp cut-off; inactive = mostly below about 14%; also: read at 38.3 µM for the half of the compounds with a filed dose
Numbers stand for hits; – = inactive; ? = inconclusive; · = no result given; + = active, no number; [ ] = dose if it differs, or a comment. Sampled rows, rich in hits. Any-hit rate of the full collection: about 20%. Unless noted, calls follow the shape of the dose curve; as a rule, active = well fitted inhibition curve with a large enough effect; inconclusive = small, poorly fitted or top-dose-only effect, or another doubt; inactive = no such curve, though single readings can be large or run the other way.

SMILES	Pf growth 96h	Pf growth 48h	HCMV antiviral	Shiga inhibitor	Cycloheximide cs
CCc1ccc(NC(=O)C(=O)NCC2CCCO2)cc1 (stereo not given)	–	–	–	101	46
O=C1CN(S(=O)(=O)c2ccccc2)CCN1S(=O)(=O)c1ccccc1	–	–	–	–	–
COc1ccc(-c2nc3cc(NC(=O)CSc4ccc(C)cc4)ccc3o2)cc1	·	·	–	·	·
CCn1c2ccccc2c2cc(NC(=O)c3cc(OC)c(OC)c(OC)c3)ccc21	?	?	-87.6	–	–
Cn1c(CN2CCOCC2)nc2cc(NC(=O)c3ccccc3[N+](=O)[O-])ccc21	·	·	–	·	·
Cc1cc(C)cc(C(=O)N[C@@H](C)C(=O)N2CCC3(CC2)NCCc2[nH]cnc23)c1	–	–	–	–	–
c1cc(C2CCN(Cc3nc(-c4ccc5c(c4)OCO5)no3)CC2)ccn1	?	–	?	–	–
N#Cc1ccc(-c2csc(-c3ccno3)n2)cc1	–	–	–	–	–
O=S1(=O)CCN(C2CCCCCCC2)CC1	·	·	–	·	·
CN=C1S/C(=C\c2cc(C)n(-c3ccccc3F)c2C)C(=O)N1C	–	–	-66	96	44
CCc1cccc(C)c1NC(=O)C(CC)Sc1nc2ccncc2[nH]1 (stereo not given)	·	·	–	·	·
CSc1ncc(C(=O)Nc2ccc(C(C)=O)cc2)c(C)n1	2.6µM	?	–	80	35
C[Si](C)(C)O[Si](C)(C)C	–	–	·	·	·
O=C(CCC1CCCCC1)NCc1ccc(F)cc1	?	–	–	+	23
COc1cc(N)c(Cl)cc1C(=O)N[C@H]1CCN(CCCOc2ccc(F)cc2)C[C@H]1OC	4.7µM	2.6µM	-94	·	·
CCC(=O)Nc1nonc1-c1nc2ccccc2n1Cc1ccccc1	·	?	–	–	–
CCn1c(CC(=O)Nc2ccc(C)cc2)n[nH]c1=S	?	–	–	–	–
COc1cccc(-c2cc(C(F)(F)F)nc(N3CCCCC3)n2)c1	·	?	–	–	–
CC(=O)NCCOc1ccc2oc3ccccc3c2c1	·	–	–	71	31
O=C(c1nc(-c2ccc(Cl)cc2)n2c1CCCCC2)N1CCN(c2ccc(F)cc2)CC1	·	·	–	·	·
Cc1cccc(/C=N\Nc2nnc(-c3ccccc3)c(=O)[nH]2)c1	–	–	–	–	–
O=C(CSc1nnc(NC(=O)Cc2ccccc2)s1)NCC1CCCO1 (stereo not given)	–	–	?	–	–
Cc1c(C(=O)NCc2cccs2)oc2ccc(Br)cc12	·	–	–	–	30
CSC1=NC2(CCN(C(=O)NC3CCCCC3)CC2)N=C1c1ccc(C)c(C)c1	·	·	–	·	·
Cc1cc(Nc2cccc(Cl)c2)nc2ccc(NC(=O)c3cccc(N(C)C)c3)cc12	·	·	–	·	·
SMILES	Pf growth 96h	Pf growth 48h	HCMV antiviral	Shiga inhibitor	Cycloheximide cs
CCOc1ccc(N(Cc2ccccc2)C(=O)c2nc(SC)ncc2Cl)cc1	·	·	–	·	·
O=C(O)c1cccc(-c2ccc(/C=N/n3cnnc3)o2)c1	–	–	–	–	–
COc1ccccc1-c1nnc(C2CCN(C(=O)c3ccccc3C)CC2)o1	·	·	–	·	·
COc1ccc(C2C(=O)NN=C2C)cc1 (stereo not given)	·	·	–	·	·
O=C(Nc1cc2c3c(c1)CC(=O)N3CCC2)c1ccccc1Br	–	–	–	·	·
COc1ccc(NC(=O)COc2cccc3c2OC(C)(C)C3)c(OC)c1	10µM	?	–	·	·
CC1(Oc2ccc(Cl)cc2)CCN(Cc2ccc(-c3ccccn3)cc2)C1 (stereo not given)	·	·	-82.2	·	·
COc1ccc(NC(=O)CSCC(=O)N(C)Cc2ccc(Cl)c(Cl)c2)cc1	?	13µM	–	·	·
COc1ccc(S(=O)(=O)N2CCN(C(=O)CCOc3ccccc3)CC2)cc1OC	–	?	–	·	·
Cc1cccc2sc(NNC(=O)c3ccc(S(=O)(=O)N4CCc5ccccc5C4)cc3)nc12	5.22µM	?	-105.3	–	–
CCCCNC(=O)CC1N=C2c3ccccc3N=C(SCC(=O)Nc3ccccc3OC)N2C1=O (stereo not given)	–	10.4µM	–	–	–
CC(=O)c1cccc2c(O)c(C3=Nc4ccccc4C3=O)[nH]c12	?	–	–	89	48
COc1ccc(C2=NNC(c3cccs3)=Nc3ccc(OC)cc32)cc1	–	?	–	70	31
CN(C(=O)CCc1nc2ccccc2s1)c1ccccc1	–	–	–	–	21.3
O=C1CCCN1c1ccc(N2CCCC2=O)cc1	2.1µM	–	–	–	–
CC(=O)N1CCCc2cc(S(=O)(=O)N3CCCC(C(=O)Nc4ccc(F)cc4F)C3)ccc21 (stereo not given)	·	·	–	·	·
COc1ccc2[nH]c(S(=O)Cc3ncc(C)c(OC)c3C)nc2c1 (stereo not given)	5.86µM	·	–	–	–
O=C(CN1C(=O)/C(=C/c2ccccc2)Sc2ccccc21)NCCCN1CCOCC1	–	–	-61.8	–	–
COc1cc2[nH]c3ccccc3c2cc1C	–	–	–	69.1	53.2
C#CCOc1ccc(Br)cc1/C=N/O	–	·	–	–	–
Cc1nonc1NC(=O)OCCN1CCOC1=O	6.6µM	?	–	–	–
CCOC(=O)c1ccc(OC(=O)CCCCCN=C(N)N)cc1	4.5µM	?	–	·	·
Cc1ccc(NC(=O)c2oc3ccc(S(=O)(=O)N4CCC5(CC4)OCCO5)cc3c2C)cc1C	?	13µM	–	–	–
COc1ccc(SCC(Cc2ccccc2)N2CCN(CCc3ccccc3)CCC2=O)cc1 (stereo not given)	·	·	·	–	–
CCN1CCN(c2ccc(NC(=O)c3cccnc3)cc2Cl)CC1	·	–	–	–	11
SMILES	Pf growth 96h	Pf growth 48h	HCMV antiviral	Shiga inhibitor	Cycloheximide cs
CCOC(=O)c1cc(CC)sc1NC(=O)Cc1ccsc1	3.3µM	–	?	–	–
O=C(O)c1ccc(S(=O)(=O)N(Cc2ccc(F)cc2)C2CCCCC2)cc1	12µM	–	–	–	–
CS(=O)(=O)c1ccc(C(=O)N2CCN(Cc3ccccc3)CC2)cc1	–	–	?	–	–
O=C(NCCc1cccc(Cl)c1)c1ccc2c(c1)OCO2	–	–	–	56.4	32.0
Cc1ccc(N(Cc2ccccc2)C(=O)CSC(C)C(=O)Nc2cc(C)on2)cc1 (stereo not given)	·	·	-64	·	·
O=[N+]([O-])c1ccc2nc(-c3ccc(Cl)cc3)n(OCc3ccccc3)c2c1	–	–	–	96	35
CC(=O)Oc1ccc(Oc2ccc(-c3noc(C)n3)cc2)cc1	·	–	–	83	32
O=C(Oc1ccc2ccc(O)cc2c1)c1ccccc1Cl	–	–	?	44	32
COc1c2ccc(OCC/C(C)=C/C(=O)C=C(C)C)cc2nc2occc12	·	·	-101	·	·
Clc1ccc(N/N=C/c2ccncc2)cc1Cl	1.2µM	2.3µM	–	60	38
Cc1nc(SCC(=O)c2ccc(F)c(F)c2)[nH]c(=O)c1Oc1ccc(Cl)cc1	?	?	–	–	–

Source: PubChem (National Center for Advancing Translational Sciences (NCATS))
